CHO-K1 Ca antag = nonselective inhibitor or artifact in parental CHO-K1 cells. ATP-induced calcium, Fluo-8 fluorescence. inhibition, % at 3 µM. 360,000 tested, 0.6% active;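 active means inhibition above a per-plate cutoff, the plate's mean sample inhibition plus 3 SD, cut at about 24% in these data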
M1 PAM parental = counter-screen for M1 PAMs: effect in parental CHO-K1 cells. ATP EC20, Fluo-8 calcium fluorescence; 0% at ATP EC20, 100% at ATP max. activation, % at 3 µM. 360,000 tested, 0.02% active. AID 602247;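 active means activation above the run cutoff, the mean activation of all test compounds plus 3 SD, cut at about 40% in these data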;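 further: peak over basal fluorescence ratio in a 140 s read after ATP addition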
M1 PAM = potentiates human M1 receptor response to acetylcholine. AID 588819. activation, % at 3 µM. P11229. 360,000 tested, 0.088% active. CHO-K1 hM1, Fluo-8 calcium fluorescence, ACh EC20; 0% = ACh EC20, 100% = maximal ACh; in the data active means activation above about 19%, passing the limit was not always enough
Target sequence (P11229 whole entry, looked up): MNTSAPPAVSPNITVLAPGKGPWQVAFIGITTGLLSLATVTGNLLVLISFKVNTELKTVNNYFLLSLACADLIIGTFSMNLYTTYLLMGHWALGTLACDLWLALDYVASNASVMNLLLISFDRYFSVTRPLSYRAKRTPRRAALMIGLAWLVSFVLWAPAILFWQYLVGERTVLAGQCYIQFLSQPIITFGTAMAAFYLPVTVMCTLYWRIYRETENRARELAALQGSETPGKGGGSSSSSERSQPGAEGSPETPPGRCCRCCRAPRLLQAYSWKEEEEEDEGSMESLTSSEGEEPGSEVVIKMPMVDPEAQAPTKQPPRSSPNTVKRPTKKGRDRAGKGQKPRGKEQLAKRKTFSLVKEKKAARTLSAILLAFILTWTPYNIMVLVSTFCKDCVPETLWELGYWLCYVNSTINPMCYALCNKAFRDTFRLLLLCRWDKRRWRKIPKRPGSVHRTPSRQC
M1 ag parental = M1 agonist counterscreen hit in parental CHO-K1 cells. Fluo-8 calcium fluorescence; scaled to maximal ATP response, vehicle zero. 360,000 tested, 0.48% active. activation, % at 3 µM; in the data active means activation above about 15%;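 further: untransfected CHO-K1 host cells lacking M1 receptor as counterscreen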
CHRM1 agonist = activates human CHRM1 receptor; 360,000 tested, 0.33% active; CHO-K1 hM1, Fluo-8 calcium fluorescence, agonist mode; 0% DMSO, 100% acetylcholine EC100; AID 588814; activation, % at 3 µM; P11229;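 active means activation above the run's mean compound activation plus 3 SD, cut at about 16% in these data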;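 further: peak over basal fluorescence ratio within a 140 s kinetic read after compound addition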
CHRM1 antagonist = antagonists of human M1 muscarinic receptor. CHO-K1 hM1, Fluo-8 calcium fluorescence, ACh EC80 antagonist. inhibition, % at 3 µM. P11229. AID 588852. 360,000 tested, 1.3% active;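 active means percent inhibition above its own plate's cutoff, namely the mean of that plate's compound wells plus 3 SD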;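 further: peak over basal fluorescence ratio during 140 s after agonist addition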
Large screens that a line does not name were inactive. Compounds with a hit are over-represented: about 2.3% of the library has one in this group of screens.

CCNC(=S)NC1CC2CCCC(C1)N2Cc1ccc(C)cc1 (stereo unspecified)	CHRM1 antagonist 69
CC(C)(C)OC(=O)NCCCCCNC(=O)c1[nH]cnc1C(=O)N[C@@H](CCCCNC(=O)OC(C)(C)C)C(=O)OC(C)(C)C	CHRM1 antagonist 30.0
CN(C)C1=NC[C@H](Cc2ccccc2)N1CCCC1CCCCC1	CHRM1 antagonist 30.9
CCCCN1CC(N2CCN(CCO)CC2)CS1(=O)=O (stereo unspecified)	CHRM1 agonist 20
O=C(c1ccco1)N1CCN(S(=O)(=O)c2c(Cl)cccc2Cl)CC1	none
Cc1ccsc1CN(C)CC(=O)NCC(=O)Nc1ccc(F)cc1	none
CC(C(=O)NC1CCCC1)N(C(=O)c1ccc(-c2ccccc2)[nH]1)c1ccccc1F (stereo unspecified)	none
O=C1NC[C@H](Cc2ccccc2)N(C[C@@H]2CCCN2C[C@H](Cc2ccc(O)cc2)N2C[C@H](Cc3ccccc3)N(CC3CCCCCC3)C(=O)C2=O)C1=O	none (no result: M1 PAM, CHRM1 agonist, CHRM1 antagonist)
O=S(=O)(/N=S1\CC=CCN1S(=O)(=O)c1ccccc1)c1ccccc1 (stereo unspecified)	M1 ag parental 35, CHRM1 agonist 38
CN1OC[C@@H]2CN(S(=O)(=O)c3cc(Cl)cc(Cl)c3)[C@H](c3ccc(-c4ccc(C#N)cc4)cc3)C[C@@H]21	none
CC(=O)c1ccc(N2CCN(C(=O)/C=C/c3ccc(S(=O)(=O)NCc4ccco4)cc3)CC2)cc1	CHRM1 antagonist 39
Cc1noc(COc2ccccc2OCC(N)=O)n1	M1 ag parental 16
Cc1c(NS(=O)(=O)c2cccc(C(=O)N3CCC(C(N)=O)CC3)c2)c(=O)n(-c2ccccc2)n1C	M1 PAM 31
Cc1cc(C)cc(C(O)c2ncc(-c3ccccc3Cl)[nH]2)c1 (stereo unspecified)	none
CC(C)C(=O)Nc1ccc(Br)cc1Cl	CHO-K1 Ca antag 56
CS(=O)(=O)Nc1ccc(C(=O)NCCSc2ccc(Cl)cc2)cc1	none
Brc1ccc(-c2nn3c(-c4ccco4)nnc3s2)o1	CHO-K1 Ca antag 25
CS(=O)(=O)Nc1cccc(C2=NN(C(=O)CCCC(=O)O)C(c3cccs3)C2)c1 (stereo unspecified)	none
N#C/C(=C\c1ccc(O)c([N+](=O)[O-])c1)c1nc2ccccc2s1	CHO-K1 Ca antag 29.1
COc1ccc(S(=O)(=O)N2CCCC2CNC(=O)C(=O)NC2CCCC2)cc1 (stereo unspecified)	none
CN(C)CCNC(=O)Nc1ccc(F)cc1F	none
CCN(CC)CCNCC(O)(c1ccc(Cl)cc1)c1ccc(Cl)cc1	CHRM1 antagonist 51
COc1ccc(NS(=O)(=O)c2ccc3c(c2)OCCO3)cc1OC	CHO-K1 Ca antag 36, CHRM1 antagonist 26
Cc1nc(CN2CCN(Cc3nc(C(c4ccccc4)c4ccccc4)no3)CC2)cs1	CHRM1 antagonist 65.3
CCOC(=O)c1c(C)n(C)c2cc(-c3ccc(C)cc3)c(O)cc12	CHO-K1 Ca antag 28
COc1ccc(NC(=O)c2ccccc2Oc2ccccc2)c(OC)c1	none
CCSc1nc2ccccc2c(=O)n1CCc1ccc(OC)c(OC)c1	CHRM1 antagonist 24.7
CCCCC1(COC(=O)CCC(=O)O)C(=O)N(c2ccccc2)N(c2ccccc2)C1=O	none
O=C(CCn1c(SCC(=O)NCc2ccco2)nc2ccccc2c1=O)NCCc1ccccc1	none
Cc1ccc(S(=O)(=O)n2nc(-c3ccco3)nc2N)cc1	none
CN1C(=O)C(C)(C)c2cc(S(=O)(=O)N3CCN(c4ccc(F)cc4)CC3)ccc21	none
COc1ccc(C(=O)NNC(=S)NC(=O)c2ccc(F)cc2)cc1Br	M1 ag parental 66, CHRM1 agonist 88, CHRM1 antagonist 35
N#CC1(CCCN2CCCCC2)c2ccccc2CCc2ccccc21	CHRM1 antagonist 67.7
CN(C)C(=O)COn1c(SCC(=O)N(C)C)nc2ccccc2c1=O	none
C=CCn1c(CCC(=O)Nc2ccc(C)c(Cl)c2)nnc1SCC(=O)Nc1ccccc1C	M1 ag parental 16
c1ccc(-c2ncc(-c3ccn[nH]3)s2)cc1	CHO-K1 Ca antag 28.7
CCCCCCCC[n+]1cccc(C(=O)N(CC)CC)c1	none
CCC(C)[C@H](NC(=O)N1CCC(C)CC1)C(=O)OC (stereo partly specified)	none
NS(=O)(=O)c1ccc(NC(=S)Nc2ccc(OCc3ccccc3)cc2)cc1	none
Nc1nnc(CSCc2ccc(Cl)cc2)s1	none
CC(C)(CNC(=O)CC1C(=O)NCCN1Cc1cccc(F)c1F)N1CCOCC1 (stereo unspecified)	none
CCc1ccccc1N1C(=O)C(Cl)=C(N2CCOCC2)C1=O	none
CC(Oc1ccc(F)cc1)C(=O)N(CCC1=CCCCC1)c1c(N)n(Cc2ccccc2)c(=O)[nH]c1=O (stereo unspecified)	none
CCCS(=O)(=O)NC(=O)C1(C)CCN(C(=O)c2ccccc2Br)C1 (stereo unspecified)	M1 PAM 27
O=P(CCN1CCCCC1)(c1ccccc1)c1ccccc1	CHRM1 antagonist 71.4
CCCN1C(=O)CC(=O)N=C1SCC(=O)Nc1ccccc1F	M1 ag parental 17.9
CN(C)C(CNC(=O)c1ccc(Cl)c(S(=O)(=O)N2CCCCCC2)c1)c1ccccc1 (stereo unspecified)	CHRM1 antagonist 51.9
Cc1ccc(F)c(S(=O)(=O)NC(=O)C2(C)CCN2C(=O)Cc2cccs2)c1 (stereo unspecified)	none
COc1ccc(C)cc1NC(=O)COC(=O)Cc1ccc(-c2ccccc2)cc1	none
Cc1nc2sccn2c(=O)c1S(=O)(=O)NCC1CCN(Cc2ccccc2Cl)CC1	CHRM1 antagonist 39.2
Cc1onc(-c2c(F)cccc2Cl)c1C(=O)Nc1cc(S(=O)(=O)N2CCCCC2)ccc1O	CHO-K1 Ca antag 26, CHRM1 antagonist 47
CCc1ccc(NC(=O)C2CCN(S(=O)(=O)c3ccc4c(c3)NC(=O)C(C)S4)CC2)cc1 (stereo unspecified)	CHRM1 antagonist 55.0
CC(C)(Oc1ccc(Cl)cc1)C(=O)OCC(=O)NCCc1ccccc1	none
C(#Cc1ccccc1)CN1CCCCC1	none
COc1ccccc1NC(=O)Nc1nc(C(C)(C)C)cs1	M1 ag parental 31.0
COc1ccc(N=Cc2sc(O)c3ccccc23)cc1	CHRM1 agonist 29.6, CHRM1 antagonist 29.6
COc1cc(C=NN2CCCCC2)cc(OC)c1OC	CHRM1 agonist 24.9
CCCN(Cc1ccc(N(CC)CC)cc1)CC1CC1	CHRM1 antagonist 51.6

Screening data: PubChem BioAssay, The Scripps Research Institute Molecular Screening Center
